Source: PubChem BioAssay (EPA / NIEHS)
The source made the active and inactive calls. Rule for the calls: active = hit-call score of the fitted dose curve at least 0.9, where 1 is the maximum; inactive = score below 0.9.

Legend:
[1] = read-out: Macrophage colony-stimulating factor (MCSF), CSF1 (gene 1435); assay: BSK_CASM3C_MCSF: BioMAP Diversity Plus: CASM3C Assay for Macrophage colony-stimulating factor (MCSF) Biomarker Activity (AID 2283044); conditions: primary human coronary artery smooth muscle cells; actives raise or lower the signal;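 note: M-CSF protein amount quantified by ELISA after 24 h exposure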
[2] = read-out: Low-density lipoprotein receptor (LDLR), LDLR (gene 3949); assay: BSK_CASM3C_LDLR: BioMAP Diversity Plus: CASM3C Assay for Low-density lipoprotein receptor (LDLR) Biomarker Activity (AID 2283045); conditions: primary human coronary artery smooth muscle cells; actives raise or lower the signal;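 note: LDLR protein level on the cell surface quantified by ELISA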
[3] = read-out: Monocyte Chemoattractant Protein-1 (MCP1), CCL2 (gene 6347); assay: BSK_CASM3C_MCP1: BioMAP Diversity Plus: CASM3C Assay for Monocyte Chemoattractant Protein-1 (MCP1) Biomarker Activity (AID 2283046); conditions: primary human coronary artery smooth muscle cells; actives raise or lower the signal;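 note: MCP-1 level quantified by ELISA 24 h after dosing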
[4] = BSK_CASM3C_Proliferation: Cell Proliferation Assessment in the BioMAP Diversity Plus: CASM3C Assay (AID 2283047); conditions: primary human coronary artery smooth muscle cells;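 note: sulforhodamine B total protein stain as relative cell number at 560 nm; sub-confluent cells exposed 48 h before staining; fitted both ways against DMSO so gain or loss of cell number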
[5] = read-out: Monokine induced gamma interferon (MIG), CXCL9 (gene 4283); assay: BSK_CASM3C_MIG: BioMAP Diversity Plus: CASM3C Assay for Monokine induced gamma interferon (MIG) Biomarker Activity (AID 2283048); conditions: primary human coronary artery smooth muscle cells; actives raise or lower the signal;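 note: MIG protein level measured by ELISA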
[6] = read-out: serum amyloid A (SAA), SAA1 (gene 6288); assay: BSK_CASM3C_SAA: BioMAP Diversity Plus: CASM3C Assay for serum amyloid A (SAA) Biomarker Activity (AID 2283049); conditions: primary human coronary artery smooth muscle cells; actives raise or lower the signal;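 note: SAA protein level quantified by ELISA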
[7] = BSK_CASM3C_SRB: Viability Assessment in the BioMAP Diversity Plus: CASM3C Assay (AID 2283050); conditions: primary human coronary artery smooth muscle cells;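 note: total protein by SRB staining as cytotoxicity measure in parallel cultures; cells exposed to compound for 24 h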
[8] = read-out: Thrombomodulin, THBD (gene 7056); assay: BSK_CASM3C_Thrombomodulin: BioMAP Diversity Plus: CASM3C Assay for Thrombomodulin Biomarker Activity (AID 2283051); conditions: primary human coronary artery smooth muscle cells; actives raise or lower the signal;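 note: thrombomodulin protein level measured by ELISA 24 h after dosing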
[9] = read-out: Tissue Factor, F3 (gene 2152); assay: BSK_CASM3C_TissueFactor: BioMAP Diversity Plus: CASM3C Assay for Tissue Factor Biomarker Activity (AID 2283052); conditions: primary human coronary artery smooth muscle cells; actives raise or lower the signal;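 note: cell surface tissue factor protein level read by ELISA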
[10] = read-out: Interferon-gamma inducible Protein 10 (IP10), CXCL10 (gene 3627); assay: BSK_hDFCGF_IP10: BioMAP Diversity Plus: hDFCGF Assay for Interferon-gamma inducible Protein 10 (IP10) Biomarker Activity (AID 2283053); conditions: primary human foreskin fibroblasts; actives raise or lower the signal
How it was run: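 Primary foreskin fibroblasts, human; 24 h compound exposure; IP-10 by ELISA; bidirectional fit vs DMSO.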

[11] = read-out: Urokinase-type plasminogen activator receptor (uPAR), PLAUR (gene 5329); assay: BSK_CASM3C_uPAR: BioMAP Diversity Plus: CASM3C Assay for Urokinase-type plasminogen activator receptor (uPAR) Biomarker Activity (AID 2283054); conditions: primary human coronary artery smooth muscle cells; actives raise or lower the signal;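 note: cell-surface uPAR protein level quantified by ELISA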
[12] = read-out: Vascular cell adhesion molecule 1 (VCAM1), VCAM1 (gene 7412); assay: BSK_CASM3C_VCAM1: BioMAP Diversity Plus: CASM3C Assay for Vascular cell adhesion molecule 1 (VCAM1) Biomarker Activity (AID 2283055); conditions: primary human coronary artery smooth muscle cells; actives raise or lower the signal;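 note: VCAM-1 protein level quantified by ELISA on the cells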
[13] = read-out: Collagen III, COL3A1 (gene 1281); assay: BSK_hDFCGF_CollagenIII: BioMAP Diversity Plus: hDFCGF Assay for Collagen III Biomarker Activity (AID 2283056); conditions: primary human foreskin fibroblasts; actives raise or lower the signal
How it was run: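 Human foreskin primary fibroblasts were exposed to test chemicals for 24 h, after which collagen III was quantified by ELISA. Activity was fitted bidirectionally against DMSO as negative control and baseline.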

[14] = read-out: Epidermal growth factor receptor (EGFR), EGFR (gene 1956); assay: BSK_hDFCGF_EGFR: BioMAP Diversity Plus: hDFCGF Assay for Epidermal growth factor receptor (EGFR) Biomarker Activity (AID 2283057); conditions: primary human foreskin fibroblasts; actives raise or lower the signal
How it was run: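 hDFCGF system, primary human foreskin fibroblasts; compound 24 h; EGFR measured by ELISA; DMSO = negative control/baseline; bidirectional fitting.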

[15] = read-out: Interleukin-8 (IL8), CXCL8 (gene 3576); assay: BSK_hDFCGF_IL8: BioMAP Diversity Plus: hDFCGF Assay for Interleukin-8 (IL8) Biomarker Activity (AID 2283058); conditions: primary human foreskin fibroblasts; actives raise or lower the signal
How it was run: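 hDFCGF human dermal fibroblasts; 24 h chemical exposure; IL-8 by ELISA; bidirectional curve fit vs DMSO baseline; gain or loss of signal scored.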

[16] = BSK_hDFCGF_Proliferation: Cell Proliferation Assessment in the BioMAP Diversity Plus: hDFCGF Assay (AID 2283059); conditions: primary human foreskin fibroblasts;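 note: curves fitted for both rise and fall of signal versus DMSO baseline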
How it was run: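 Steps: dose primary human dermal fibroblasts (foreskin); […] fix in 10% TCA; stain with 0.1% SRB; read 560 nm; fit gain or loss of signal against DMSO.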

[17] = read-out: Macrophage colony-stimulating factor (MCSF), CSF1 (gene 1435); assay: BSK_hDFCGF_MCSF: BioMAP Diversity Plus: hDFCGF Assay for Macrophage colony-stimulating factor (MCSF) Biomarker Activity (AID 2283060); conditions: primary human foreskin fibroblasts; actives raise or lower the signal
How it was run: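 Human foreskin primary fibroblasts were treated with test chemical for 24 h, and M-CSF was then measured by ELISA. Data were fitted bidirectionally against DMSO as the negative control and activity baseline.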

[18] = BSK_hDFCGF_SRB: Viability Assessment in the BioMAP Diversity Plus: hDFCGF Assay (AID 2283061); conditions: primary human foreskin fibroblasts;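 note: cells exposed to compound for 24 h before the read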
How it was run: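 Human foreskin primary fibroblasts were treated with compound and assessed 24 h after dosing. Total protein was measured by sulforhodamine B staining (0.1% SRB after 10% TCA fixation, 560 nm read) as a cytotoxicity marker, with bidirectional fitting against DMSO baseline.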

[19] = read-out: TIMP metallopeptidase inhibitor 1 (TIMP1), TIMP1 (gene 7076); assay: BSK_hDFCGF_TIMP1: BioMAP Diversity Plus: hDFCGF Assay for TIMP metallopeptidase inhibitor 1 (TIMP1) Biomarker Activity (AID 2283062); conditions: primary human foreskin fibroblasts; actives raise or lower the signal
How it was run: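 Primary human foreskin fibroblasts in the hDFCGF system were dosed with compound for 24 h, then TIMP-1 was measured by ELISA. Activity was fitted bidirectionally relative to DMSO control; parallel SRB staining assessed cytotoxicity.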

[20] = read-out: Monokine induced gamma interferon (MIG), CXCL9 (gene 4283); assay: BSK_hDFCGF_MIG: BioMAP Diversity Plus: hDFCGF Assay for Monokine induced gamma interferon (MIG) Biomarker Activity (AID 2283063); conditions: primary human foreskin fibroblasts; actives raise or lower the signal
How it was run: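 ELISA read-out of MIG from primary human dermal fibroblasts 24 h post-dosing. Gain or loss of signal fitted bidirectionally, DMSO as baseline.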

Measured: AC50

Nc1ccc(N)cc1
inactive: all assays above

CCOC(=O)CCN(SN(C)C(=O)Oc1cccc2c1OC(C)(C)C2)C(C)C
inactive: [2] | [3] | [5] | [6] | [7] | [8] | [14] | [15]
active: [1] 20 µM | [4] 20 µM | [9] 8.62 µM | [10] 37.1 µM | [11] 33.3 µM | [12] 20 µM | [13] 4.31 µM | [16] 15.2 µM | [17] 26 µM | [18] 31 µM | [19] 33.5 µM | [20] 29.9 µM

NC(=O)CCl
active: [13] 9.58 µM
inactive: all other assays above

CCOC(=O)CC(=O)CCl
active: [1] 20 µM | [4] 26.3 µM | [5] 31.6 µM | [7] 25.7 µM | [9] 14 µM | [12] 20 µM | [16] 19 µM | [17] 20 µM | [20] 20 µM
inactive: all other assays above

Clc1cccc(Cl)c1
inactive: all assays above

Oc1cccc(-c2ccccc2)c1
active: [3] 20 µM | [4] 34.4 µM | [7] 28.7 µM | [9] 20 µM | [12] 31.7 µM | [13] 30 µM | [16] 35.3 µM | [17] 33.7 µM | [18] 30.7 µM
inactive: all other assays above
